This excerpt belongs to a sample that is enriched for hits.
TbREL1 inh – TbREL1 RNA ligase inhibitors, primary screen, biochemical, FRET fluorescence; actives 0.49% (n = 89,000); TbREL1 RNA ligation; RNA-editing ligase 1, mitochondrial (Trypanosoma brucei brucei), P86926; inhibition, % at 9.66 µM;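 active means inhibition above the mean inhibition across all screened compounds plus 3 SD, cut at about 11% in these data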
Target sequence (P86926 whole entry, looked up): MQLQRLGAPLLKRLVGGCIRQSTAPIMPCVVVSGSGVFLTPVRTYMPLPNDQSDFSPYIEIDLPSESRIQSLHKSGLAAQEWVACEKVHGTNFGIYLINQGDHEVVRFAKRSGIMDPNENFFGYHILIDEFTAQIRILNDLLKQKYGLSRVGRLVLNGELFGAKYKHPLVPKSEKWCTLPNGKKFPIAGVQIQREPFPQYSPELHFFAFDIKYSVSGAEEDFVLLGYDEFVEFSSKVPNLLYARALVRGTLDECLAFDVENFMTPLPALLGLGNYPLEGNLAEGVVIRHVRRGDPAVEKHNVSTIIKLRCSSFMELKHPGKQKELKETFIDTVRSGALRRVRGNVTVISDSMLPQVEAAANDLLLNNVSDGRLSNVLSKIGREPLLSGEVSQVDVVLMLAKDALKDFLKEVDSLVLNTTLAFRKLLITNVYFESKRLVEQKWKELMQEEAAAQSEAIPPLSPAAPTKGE
TbREL1 conf – TbREL1 RNA ligase inhibitors, confirmation, biochemical, FRET fluorescence, triplicate | shares compounds with TbREL1 inh | TbREL1 RNA ligation | inhibition, % at 9.66 µM | actives 37% (n = 390) | AID 1117282, 2014;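 active means mean inhibition across replicates above a set limit taken from the earlier primary screen, cut at about 11% in these data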
Hits are given with their value; i = inactive.

SMILES	TbREL1 inh	others
Nc1ccc2c(c1)OCCOCCOCCOCCOCCO2	14	TbREL1 conf=i
COc1ccccc1N(Cc1ccccc1)S(=O)(=O)c1cccc(C(=O)Nc2cc(C)ccn2)c1	i
S=C(NCc1ccc(Cl)c(Cl)c1)NCc1ccco1	i
Cc1[nH]c2ccccc2c1CCN(Cc1cccs1)C(=O)Nc1cccc2c1OCO2	i
C[C@H]1[C@@H](NC(=O)c2ccc(O)cc2)CC[C@@]23CCCN2C(=O)CCC[C@@H]13	i
O=C(NCc1cccs1)C1CCN(S(=O)(=O)c2ccc([N+](=O)[O-])cc2)CC1	i
C#CCOCCOCCOCCNc1nc(N2CCN(C(=O)[C@H](CCC(=O)O)n3cc(C(N)Cc4ccc(O)cc4)nn3)CC2)nc(N2CCN(C(=O)[C@H](CCC(=O)O)n3cc(C(N)Cc4ccc(O)cc4)nn3)CC2)n1 (stereo partly drawn)	i
O=C(OCC#CCSc1nnc(-c2cccc3ccccc23)o1)c1cccc(F)c1	i
Cn1cccc1/C=C1\SC(=S)N(NC(=O)c2ccccc2)C1=O	i
Cc1nnc(N=c2ssnc2Cl)o1	13.4	TbREL1 conf=19.5
CC(C)C[C@H](NC1(C(=O)NC2CCCCC2)CCC1)C(=O)NCC(c1ccccc1)c1ccccc1	i
O=C(COC(=O)c1ccccn1)NC12CC3CC(CC(C3)C1)C2	i
CCN(C(=O)CSc1nnc(-c2cccnc2)n1Cc1ccco1)c1ccccc1C	i
O=C(NC1(O)C(=O)c2ccccc2C1=O)c1ccccc1	22	TbREL1 conf=49
C=CC[C@@H](Cc1ccc(F)cc1)C(=O)OC[C@@H]1CCCN1C(=O)[C@@H](CC=C)CC(=O)N(CCO)Cc1ccccc1	i
COc1c(O)cc2oc(-c3ccc(O)cc3)cc(=O)c2c1O	i
COc1ccc(C(=O)OCC(=O)NC23CC4CC(CC(C4)C2)C3)c(OC)c1OC	i
COCCCNC(=O)Cn1nc(Cc2ccncc2)c2ccccc2c1=O	i
COCCN(C(=O)COC(=O)c1cnc(C)cn1)c1c(N)n(Cc2ccccc2)c(=O)[nH]c1=O	i
CCOC(=O)c1ccc(CC(=O)c2ccc(O)c(O)c2O)o1	35.0	TbREL1 conf=84.1
Cc1cc(C)c(OCCCNCc2ccccc2)c(Br)c1	15	TbREL1 conf=15
Cc1ccccc1NC(=O)[C@@H]1CCCN1S(=O)(=O)c1cccc2cccnc12	i
CC(C)(C)C(=O)Nc1nnc(SCc2cccc(F)c2)s1	i
CCOC(=O)C1(Cc2ccccc2)CCN(Cc2ccccc2OC)CC1	i
C#CCOCCOCCOCCNc1nc(N2CCN(C(=O)[C@H]([C@@H](C)CC)n3cc(CCCCN)nn3)CC2)nc(N2CCN(C(=O)[C@H]([C@@H](C)CC)n3cc(CCCN=C(N)N)nn3)CC2)n1	i
SMILES	TbREL1 inh	others
CC(=O)C(C(C)=O)C1(O)C(=O)c2ccccc2C1=O	i
Cc1ccc(S(=O)(=O)NCC(=O)N2CCN(c3ccccn3)CC2)s1	i
Nc1[nH]c(C(=O)c2ccccc2)c(-c2ccc(Cl)cc2)c1C(=O)NCCC1=CCCCC1	i
C=CCCC(=O)N(Cc1ccccc1)c1ccccc1C(=O)Nc1cc(OC)ccc1OC	i
Cc1sc2nc(SCC(=O)c3ccc(O)c(O)c3)n(C)c(=O)c2c1C	i
CCn1c(=Nc2ccc(N3CCOCC3)cc2)ccc2ccccc21	i
CN1CCC(N[C@@H](Cc2ccccc2)C(=O)NCC(c2ccccc2)c2ccccc2)(C(=O)NC2CCCCC2)CC1	12.5	TbREL1 conf=14.3
Nc1[nH]c(C(=O)c2ccccc2)c(-c2cccnc2)c1C(=O)NCCc1c[nH]c2ccccc12	i
CN1CCN(C2CCN(Cc3ccc(O)c4ncccc34)CC2)CC1	16.6	TbREL1 conf=i
O=C(Nc1nc2ccccc2s1)c1ccc(F)cc1	14.8	TbREL1 conf=i
COc1cccc(OCCNCc2ccccc2)c1	i
C[C@H]1[C@H](NCc2cccnc2)CC[C@@]23CCCN2C(=O)CCC[C@@H]13	i
COc1cc(F)c(S(=O)(=O)N2CCCN(S(=O)(=O)c3cccc(N)c3)CC2)c(F)c1	i
C#CCOCCOCCOCCNc1nc(N2CCN(C(=O)[C@H](CCCCN)n3cc([C@@H](N)CC(C)C)nn3)CC2)nc(N2CCN(C(=O)[C@H](Cc3cc4ccccc4[nH]3)n3cc([C@@H](N)CC(C)C)nn3)CC2)n1	20.1	TbREL1 conf=12.9
COc1cc(C=Nn2c(-c3cc(-c4ccccc4)n[nH]3)n[nH]c2=S)ccc1OC(C)=O	i
CC(C)C[C@H](NC1(C(=O)NC2CCCCC2)CCOCC1)C(=O)NCC(c1ccccc1)c1ccccc1	i
Cc1ccc(C(=O)C2CCN(CC(=O)NCc3cccs3)CC2)cc1	i
Cc1cc(Cl)c(OCCN2C(=O)NC(C)(C)C2=O)c(Br)c1	i
Nc1ccc2nc(-c3ccc(N)c(Cl)c3)[nH]c2c1	13	TbREL1 conf=i
O=Cc1ccc(-c2ccc(C(=O)O)cc2)o1	i
COc1ccc(CNC2CCC23CCCCC3)cc1OC (stereo not drawn)	i
Cn1c(SCc2ccc(C(C)(C)C)cc2)nnc1-c1ccco1	i
O=C(O)CCCN1C(=O)/C(=C\c2ccc(-c3nc4ccccc4s3)o2)SC1=S	i
O=C(Nc1ccc2c(c1)Cc1ccccc1-2)NC1CCCCN(Cc2ccc(Cl)cc2)C1=O (stereo not drawn)	i
O=C(Nc1ccc(Cl)c(Cl)c1)C1CCCN1S(=O)(=O)c1cccc2cccnc12 (stereo not drawn)	i
SMILES	TbREL1 inh	others
Cc1ccc(CNC(=O)O[C@H]2CC[C@@]34CCCN3C(=O)CCC[C@H]4[C@H]2C)o1	i
COc1ccc2c(c1)CCCN2C(=O)C1CCCN(S(=O)(=O)c2ccc(Cl)s2)C1 (stereo not drawn)	i
Nc1ccc2c(c1)C(=O)C(=O)c1ccccc1-2	61	TbREL1 conf=87
Cc1ccc([C@H](C)NC(=O)C2=C(N)N(S(=O)(=O)c3ccc(C)cc3)C(C(=O)c3ccccc3)C2c2ccccc2Cl)cc1 (stereo partly drawn)	i
COC(=O)[C@H](C)NC(=O)[C@@H]1CC=C[C@@H]2CCN(CCc3ccccc3)C(=O)[C@@H]21	i
NC(=O)c1ccc2nc(NC(=O)c3ccc(N)cc3)sc2c1	i
C#CCOCCOCCOCCNc1nc(N2CCN(C(=O)[C@H](CCCCN)n3cc(CN)nn3)CC2)nc(N2CCN(C(=O)[C@H](CCC(=O)O)n3cc([C@@H](N)CCCCN)nn3)CC2)n1	i
COc1cc(N=c2ssnc2Cl)c(OC)cc1Cl	i
COC(CNC(=O)[C@H](Cc1ccccc1)NC1(C(=O)NC2CCCCC2)CCC1)OC	i
S=C(NCc1ccco1)NCc1ccco1	17	TbREL1 conf=i
CC1CCN(c2ccc(C(=O)O)cc2NS(=O)(=O)c2ccc(C(C)(C)C)cc2)CC1	i
Cc1cc(-c2n[nH]c(=S)n2N=Cc2ccc(O)cc2)n[nH]1	i
CCOc1ccc(-n2c(SCC(=O)Nc3ccc(S(=O)(=O)Nc4nccs4)cc3)nnc2-c2ccc(C(C)(C)C)cc2)cc1	i
O=C(CN1C(=O)C2(OCCCO2)c2ccccc21)NCc1ccc2ccccc2c1	i
COc1cccc(NC(=O)CSc2nnc(-c3ccco3)c(-c3ccco3)n2)c1	11	TbREL1 conf=i
O=C(Cc1ccccc1)NCC(=O)Nc1cccc(Br)c1	i
CCN(CC)CCCNC(=O)CC1Oc2ccccc2NC1=O (stereo not drawn)	i
Oc1ccc(CNc2ccccc2Br)c2cccnc12	14	TbREL1 conf=i
Cc1ccc(-n2c(SCC(=O)Nc3ccc(OCc4ccccc4)cc3)nnc2-c2ccccc2)cc1	i
O=C(NCC(c1ccccc1)c1ccccc1)[C@H](Cc1ccccc1)NC1(C(=O)NC2CCCCC2)CCCCCC1	11.6	TbREL1 conf=i
O=C(Nc1ccccc1F)O[C@@H]1CC[C@@]23CCCN2C(=O)CCC[C@H]3C1	i
COC(=O)N/N=C(\C)c1ccc(OC(F)F)cc1	i
O=C(Nc1nnc(SCc2cccc(F)c2)s1)c1ccco1	14	TbREL1 conf=i
CCCCNCc1cc(Br)c(OCC(=O)NCc2ccccc2)c(OC)c1	i
C=CC[C@@H](Cc1ccc(F)cc1)C(=O)OC[C@@H]1CCCN1C(=O)[C@@H](CC=C)CC(=O)NCCO	i
SMILES	TbREL1 inh	others
CCC(C(=O)O)N1C(=O)/C(=C/c2cccn2C)SC1=S (stereo not drawn)	i
COC(=O)c1cccc(-n2c(C)cc(O)cc2=O)c1	i
COC(=O)[C@]12CCCCC=C1N(Cc1ccc(OC)cc1)C(=O)[C@@H]2CC(=O)N1CCN(C(=O)C2CC2)CC1	i
COC(=O)C1CCN(C(=O)CCn2nnc(-c3cccs3)n2)CC1	i
CN(CCc1ccccc1)C(=O)c1cc2ccccn2n1	i
Cc1nc(S/C(=C/c2ccc(-c3ccc(C(=O)O)cc3)o2)C(=O)O)n[nH]1	21	TbREL1 conf=17
O=C1CCC[C@H]2Cc3nc4ccccc4cc3C[C@]23CCCN13	i
